Measurements taken from PubChem BioAssay (Tox21).
Active and inactive are the calls of the source. The call rests on the fitted dose curve; in most records, active means well fitted curve in the direction sought with a large enough effect in the repeat runs; inconclusive means weak or mixed curves; inactive means flat fitted curve, though single readings scatter.
On the % scale 0 is the no-effect control and ±100 the full control effect.

Test: qHTS assay to test for compound auto fluorescence at 590 nm (red) in HepG2 cell free culture (AID 720684)
Conditions: cell-free medium autofluorescence, red 540/590 nm; series mostly up to 91.3 µM
Text: U.S. Tox21 Program National Center for Advancing Translational Sciences [NCATS] NIH Chemical Genomics Center [NCGC] U.S. Environmental Protection Agency [EPA] National Institutes of Environmental Health Sciences [NIEHS] National Toxicology Program [NTP] U.S. Food and Drug Administration [FDA] Tox21 Assay Overview: Compound auto fluorescence often interferes with screening of the compound library against various biological targets and signaling pathways. Some of these compounds may have fluorophoric properties. Such properties may interfere with the assay outputs resulting in false positives and/or negatives. To decrease such complications and ensure the compound activities are relevant in terms of biological response, the Tox21 10K compound library was screened for auto fluorescence. From the fluorophores used as reporter signals in our screening assays, the auto fluorescence equivalencies of compounds against three fluorophores have been evaluated: Triamterene, Fluorescein and Rose Bengal sodium for blue, green and red fluorescence, respectively. The fluorescence intensities were measured using Excitation/Emission wavelengths at 405/460nm, 485/535nm and 540/590nm for blue, green and red labels, respectively. This assay includes the red fluorescence data.
Tox21 Assay Protocol Summary: 5 uL of culture medium (MEM containing 10% FBS) per well was dispensed into black wall/clear bottom 1536-well plates using a Multidrop Combi Dispenser (ThermoFisher Scientific, Waltham, MA). After 23 nL compound or DMSO vehicle was transferred into assay plate by a pintool work station (Kalypsys, San Diego, CA), fluorescence intensities in the assay plates were measured by an Envision (PerkinElmer, Shelton, CT) plate reader using three labels for measuring blue, green and red fluorescence at […] 460, 535 and 590nm respectively.
With `CC(=O)Nc1ccc(/C=N/NC(N)=S)cc1` the outcome was “inactive”. For `CCc1nn(C2CCCCC2)c2cc(C3(C#N)CCC(C(=O)O)CC3)ccc12` (stereo not given), the outcome was “inactive”. In the case of `CCCCOC(=O)c1ccccc1C(=O)OCC(CC)CCCC` (stereo not given), the outcome is reported as “inactive”. In the case of `O=C(O)COC(=O)Cc1ccccc1Nc1c(Cl)cccc1Cl`, the fluorescence, % of Rose Bengal is reported as -0.0238% [at 18.6 µM] (inactive). For `OCCC1CCCCN1` (stereo not given), the outcome was “inactive”. For `CC[C@H](C)[C@@H](C(=O)O)n1sc2ccccc2c1=O`, the outcome was “inactive”. In the case of `CCCCCC(CO)CCC` (stereo not given), the outcome is reported as “inactive”. In the case of `CCCCOC(O)CC` (stereo not given), the outcome is reported as “inactive”. With `CN(C)CCCNCCCN` the outcome was “inactive”. With `C=Cc1c(C)c2cc3[nH]c(cc4nc(cc5nc(cc1[nH]2)C(C)=C5CCC(=O)O)C(CCC(=O)O)=C4C)c(C)c3C=C` the outcome was “inactive”. With `O=C(Cl)c1ccc([N+](=O)[O-])cc1` the outcome was “inactive”. With `NCc1ccccc1` the outcome was “inactive”. For `CCCCC(CC)(CO)CO`, the outcome was “inactive”. For `CN1CCC[C@@H]1c1cccnc1`, the outcome was “inactive”. With `C=CC[N+]1([C@H]2C[C@H]3[C@@H]4CC[C@H]5C[C@H](OC(C)=O)[C@@H](N6CCCCC6)C[C@]5(C)[C@H]4CC[C@]3(C)[C@H]2OC(=O)CC)CCCCC1` the outcome was “inactive”. With `NC(N)=N/N=C/c1c(Cl)cccc1Cl` the outcome was “inactive”. For `CCN(CC)CCNC(C(=O)OCCC(C)C)c1ccccc1` (stereo not given), the outcome was “inactive”. In the case of `FC(F)(F)C(F)(F)C(F)(F)C(F)(F)C(F)(F)C(F)(F)CCI`, the outcome is reported as “inactive”. In the case of `O=S1(=O)N=C(O)c2ccccc21`, the outcome is reported as “inactive”. In the case of `CC(CN)CCCN` (stereo not given), the outcome is reported as “inactive”. For `Cn1c(N)nc2nc[nH]c2c1=O`, the outcome was “inactive”. For `Cc1occc1S`, the outcome was “inactive”. For `CCCC(=O)OCC`, the outcome was “inactive”. For `N#CCc1cccc(C(F)(F)F)c1`, the outcome was “inactive”. In the case of `CN(C)CC/C=C1\c2ccccc2COc2ccccc21`, the outcome is reported as “inactive”. For `Cc1c(Cn2ccnc2)c2ccccc2n1CCC(=O)O`, the outcome was “inactive”. With `CCN(CC)CCOC(=O)C1(c2ccccc2)CCCC1` the outcome was “inactive”. In the case of `CCN(CC)C(C)=O`, the outcome is reported as “inactive”. In the case of `N=C(N=C(N)N)N1CCOCC1`, the fluorescence, % of Rose Bengal is reported as 0.0286% [at 18.6 µM] (inactive). For `CN1CCC(=C2c3ccccc3CCc3sccc32)CC1`, the outcome was “inactive”. With `CC(Cc1cccc(C(F)(F)F)c1)NCCOC(=O)c1ccccc1` (stereo not given) the outcome was “inactive”. In the case of `Oc1ccc(C(O)CNCCCCCCNCC(O)c2ccc(O)c(O)c2)cc1O` (stereo not given), the outcome is reported as “inactive”. With `CNS(=O)(=O)Cc1ccc2[nH]cc(CCN(C)C)c2c1` the outcome was “inactive”. For `COCCCCCCCCOCCC[Si](C)(O[Si](C)(C)C)O[Si](C)(C)C`, the outcome was “inactive”. With `C=C(C)C(=O)OCCN(C)C` the outcome was “inactive”. In the case of `Cn1sccc1=O`, the outcome is reported as “inactive”. For `Cc1cccc(Oc2ccccc2)c1`, the outcome was “inactive”. For `CCOc1cc(OCC)c(C(=O)CCC(=O)O)cc1OCC`, the outcome was “inactive”. For `CCCCCc1ccc(N)cc1`, the outcome was “inactive”. With `CCCCCCCCCCCCCCC1CO1` (stereo not given) the outcome was “inactive”.
